# From PubChem
# TGFb inhibitor: blocks TGF-b signaling; HepG2 CAGA-GFP TGF-b/SMAD3 reporter, GFP fluorescence, 18 h; TGF-beta stimulated, 500 pg/mL final; Potency, µM (top dose mostly 46.1 µM), without a hit: at the top dose activity, negative = inhibition, most hits filed as inhibitors; 410,000 tested, 1.2% active; further: potency means the concentration at half of the fitted maximal effect; on the % scale 0 is the no-effect control and ±100 the full control effect; nearly all actives have a fitted effect of over 65% in size
#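 Inhibition of TGF-beta-driven CAGA-GFP reporter expression in HEPG2 cells is measured by cellular GFP fluorescence after 18 h stimulation with 500 pg/mL recombinant TGF-beta in 1% FBS medium at 37 degrees C.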
# LDHA inh: blocks human lactate dehydrogenase A. P00338. purified LDHA, NADH/diaphorase-resazurin fluorescence; active compounds read low. activity change, % (values are at about 110 or 230 µM). 480,000 tested, 0.15% active. AID 1347041; in the data active means activity change below about -30%; inconclusive means mostly about -25% to -30%;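 further: plate controls were DMSO wells for no effect and wells without enzyme for full effect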
#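 Human LDH5 at 2 nM final in Tris HCl pH 7.4 with 0.06 mM NADH and 0.2 mM pyruvate, reacted 5 minutes at room temperature. Remaining NADH coupled via diaphorase/resazurin; resorufin fluorescence read at 0 and 20 minutes, normalized to enzyme-free and DMSO wells.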
# IDH1 R132H inh: inhibitors of human mutant IDH1 R132H. O75874. IDH1-R132H enzyme, NADPH consumption, diaphorase/resazurin fluorescence. Potency, µM (top dose mostly 76.6 µM), inactives show top-dose activity change, negative = inhibition, most hits filed as inhibitors. 390,000 tested, 0.093% active; further: potency means the concentration at half of the fitted maximal effect; on the % scale 0 is the no-effect control and ±100 the full control effect; nearly all actives have a fitted effect of over 65% in size
# Target sequence (O75874 whole entry R132H, stated change not applied): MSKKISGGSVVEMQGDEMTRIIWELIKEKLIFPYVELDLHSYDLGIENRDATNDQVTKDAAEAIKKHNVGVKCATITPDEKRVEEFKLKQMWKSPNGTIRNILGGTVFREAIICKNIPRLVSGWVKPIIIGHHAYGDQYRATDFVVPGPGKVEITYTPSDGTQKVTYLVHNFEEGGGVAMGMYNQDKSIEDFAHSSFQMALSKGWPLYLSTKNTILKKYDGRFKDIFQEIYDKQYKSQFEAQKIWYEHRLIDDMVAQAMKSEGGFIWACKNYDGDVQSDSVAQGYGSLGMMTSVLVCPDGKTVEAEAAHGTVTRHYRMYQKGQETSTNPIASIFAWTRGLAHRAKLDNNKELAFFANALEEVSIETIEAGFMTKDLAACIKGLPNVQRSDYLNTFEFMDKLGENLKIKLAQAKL
#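 IDH1-R132H (0.5 ug/mL dispensed) in pH 7.5 Tris buffer was preincubated 30 min with compound, then given a substrate mix of 0.016 mM NADPH and 2 mM alpha-KG for 80 min at room temperature; remaining NADPH was read by diaphorase/resazurin fluorescence.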
# ATXN2 expr inh: inhibitors of ATXN2 expression | Potency, µM (top dose mostly 57 µM), inactives show top-dose activity change, negative = inhibition, most hits filed as inhibitors | HEK-293 ATXN2-luciferase reporter, luminescence, 24 h | 360,000 tested, 0.72% active; further: potency means the concentration at half of the fitted maximal effect; on the % scale 0 is the no-effect control and ±100 the full control effect; nearly all actives have a fitted effect of over 55% in size
#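 ATXN2-luciferase reporter cells (luciferase flanked by upstream and downstream ATXN2 gene portions) were treated 24 h at 37 °C with compounds at up to 57 uM. SteadyGlo luminescence gave expression; GF-AFC fluorescence gave viability.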
# S2 tox: reduces viability in counter-screen for ATXN expression inhibitors. S2 cells (HEK-293 line with an ATXN2-luciferase reporter) viability, CellTiter-Fluor protease fluorescence, 24 h. Potency, µM (series often up to 56.7 µM), most hits filed as cytotoxic. 400,000 tested, 0.49% active. AID 651635; further: potency means the concentration at half of the fitted maximal effect; nearly all actives have a fitted effect of over 40% in size
# HepG2 viability: counter-screen for TGF-b inhibitors: cytotoxicity in HepG2 cells | HepG2 CAGA-GFP viability, ATP luminescence, 18 h | Potency, µM (doses to about 46.1 µM), for the others: top-dose activity change, negative = cytotoxicity, usual class: cytotoxic | 410,000 tested, 0.76% active; further: potency means the concentration at half of the fitted maximal effect
#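 HepG2 CAGA-GFP cells (1000/well, DMEM with 1% FBS) received compound, then TGF-beta at 500 pg/mL final, and were incubated 18 hours at 37 degrees C. Viability was read by CellTiter-Glo luminescence. Media-only wells were set as complete cell-killing and DMSO as no toxicity.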
# The depositor's hits bear a star; i = inactive; ? = inconclusive; · = no result given; ! = not active in a repeat. Shown are actives, neighbours in structure and some others; about 2.2% of the full set was active somewhere. Unless noted, the call rests on the fitted dose curve; in most records, active means well fitted curve in the direction sought with a large enough effect; inconclusive means small, poorly fitted or top-dose-only effect, or another doubt; inactive means no such curve, though single readings can be large; an effect the other way counts as inactive or inconclusive.
SMILES,TGFb inhibitor,LDHA inh,IDH1 R132H inh,ATXN2 expr inh,S2 tox,HepG2 viability
C=C(C)COc1ccc(-c2nc(N)ncc2Oc2ccc(OC)cc2)c(O)c1,?,4.6,2.2%,-12.5%,i,11.2µM*
COc1cc(-c2nc3ccc4ccccc4c3c3c2CCC3)cc(OC)c1O,11.2µM*,-0.5,?,?,?,-98.0%
CCCCCC1(C(=O)OCC)CC(CSC(=N)N)OC1=O (configuration not stated),12.6µM*,-2.4,-5.2%,0.4%,i,-73.3%
CCOC(=O)c1ccccc1NC(=O)C1CCCO1 (configuration not stated),-3.5%,-0.3,-5.1%,-5.7%,i,-33.3%
Cc1n[nH]c(C)c1CCc1nc2c3ccccc3nc(SCC(=O)Nc3ccc(F)cc3)n2n1,?,-7.5,-24.4%,?,?,12.6µM*
CCOC(=O)C1CCCN(C(=O)c2cc(-c3ccccc3)cs2)CC1 (configuration not stated),?,-3.7,·,12.8%,i,-15.0%
Cc1cc(N2CCN(C(C(=O)O)c3c[nH]c4ccc(CO)cc34)CC2)nc2ccccc12 (configuration not stated),·,0.1,·,·,·,·
CN(C)CCCOc1ccc(C(C)(C)c2ccccc2)cc1,-5.0%,-15.6,-1.9%,-20.4%,i,-46.9%
CCOC(=O)c1c(C)n(C)c2ccc(OCC(O)CN3CCCCCC3)cc12 (configuration not stated),-16.1%,0.5,16.3%,-30.5%,17.8µM*,-35.8%
COc1ccc(OC)c(-c2nnc3n2N=C(c2ccc(OC)c(OCC4CC4)c2)CS3)c1,7.94µM*,3.8,·,?,?,-25.8%
Cc1ccc(-c2cc(C(F)F)n3nc(C)c(Br)c3n2)cc1,·,-34.0*,·,·,·,·
COc1ccc(CN(CCC(c2ccc3c(c2)OCO3)c2ccccc2OC)C(C)=O)cc1 (configuration not stated),12.6µM*,-6.9,0.0%,·,·,-31.1%
CCOc1nc(NCCc2ccc(OC)c(OC)c2)nc(N2CCN(c3ccc(OC)cc3)CC2)n1,0.0%,0.0,3.4%,·,·,-2.8%
Cc1nc([N+](=O)[O-])cn1CC(O)c1ccc(Cl)cc1 (configuration not stated),-3.4%,-14.0,2.0%,·,?,-3.8%
CCn1nnc2cc(C(=O)OCC(=O)N(C)Cc3cccc(F)c3)ccc21,-2.5%,0.7,-7.8%,3.0%,i,-2.6%
CCOc1ccccc1N(CC)C(=O)c1cc2c(=O)n(CC)c3ccccc3c2s1,17.8µM*,3.5,?,?,?,-43.9%
CCN(CC)CCC(c1ccc(N(C)C)cc1)c1c(OC)cc(OC)c2ccc(=O)oc12 (configuration not stated),-4.4%,1.0,-5.1%,3.2%,10µM*,-2.3%
COc1ccc(NC(=O)CSc2nc3ccccc3c(=O)n2CCCO)cn1,-0.4%,0.1,-0.2%,2.7%,i,-9.8%
CCCCCc1cc(=O)oc2c(C(CCN3CCN(c4ccccc4)CC3)c3ccc4c(c3)OCO4)c(OC)cc(OC)c12 (configuration not stated),-7.9%,-3.6,0.7%,-3.1%,?,-13.2%
CC1OC(CC(=O)O)CC2=C1C(=O)c1c(O)cccc1C2=O (configuration not stated),?,45.5,12.1%,1.19µM*,0.947µM*,0.501µM*
C=C(C)[C@@H]1CCC2(C(=O)OC)CC[C@]3(C)C(CCC4[C@@]5(C)C/C(=C\c6ccccc6)C(=O)C(C)(C)C5CC[C@]43C)C12 (some centres not stated),·,0.9,·,·,·,·
FC(F)(F)c1cccc(NC(=S)N2CCCC2)c1,-7.2%,-1.8,2.5%,8.7%,i,3.1%
Cc1cc(NC(=O)CN2CCCCC2)no1,2.2%,-32.1*,-7.9%,-4.3%,i,1.3%
CN(C)c1ccc(/C=C/c2ccnc3ccc(-c4ccccc4)cc23)cc1,14.0%,2.1,·,·,·,4.6%
CCc1ccc(CNC(=O)C2CCCN(c3nnc(C)c4c(C)n(-c5ccc(OC)cc5)nc34)C2)cc1 (configuration not stated),11.2µM*,3.3,3.2%,-20.0%,?,10µM*
SMILES,TGFb inhibitor,LDHA inh,IDH1 R132H inh,ATXN2 expr inh,S2 tox,HepG2 viability
C/C(=N\NC(=O)C(C)Oc1ccc([N+](=O)[O-])cc1)c1ccccn1 (configuration not stated),?,0.5,2.9%,?,7.08µM*,-26.1%
CCN(CC)c1ccc(NC(=O)CSc2nc(C3CC3)nc3ccccc23)cc1C,-3.1%,-5.2,-13.2%,-16.9%,i,-3.2%
CC1CCN(S(=O)(=O)c2cc(C(=O)Nc3ccc(Br)cc3F)n(C)c2)CC1,11.2µM*,-9.6,-1.5%,-14.6%,i,-29.8%
Cc1ccc(-n2ncc(C(=O)NCCCN3CCc4ccccc4C3)c2C2CCN(C(=O)OC(C)(C)C)CC2)cc1C,?,-2.5,1.8%,·,·,15.8µM*
CC(NC(=O)c1ccc(-c2ccccc2)cc1)C(c1ccccc1)N1CCOCC1 (configuration not stated),-22.7%,-1.3,0.9%,-11.2%,i,-22.4%
Brc1ccc2nc(-c3ccco3)c(Cc3ccccc3)n2c1,?,-0.9,·,3.1%,?,-37.6%
Cc1ccc(O)c(NC(=O)c2ccc(Br)c(S(=O)(=O)N3CCCCC3)c2)c1,?,-5.6,0.0%,?,?,14.1µM*
Cc1ccccc1Oc1nc2c(C)cccn2c(=O)c1/C=C(\C#N)C(=O)NC1CCS(=O)(=O)C1 (configuration not stated),?,-5.1,7.2%,-31.3%,?,6.31µM*
C/C(N)=C(/C#N)C(=O)CSc1nc2ccccc2c(=O)n1Cc1ccc(C)cc1,-17.3%,-7.8,-1.0%,-35.6%,?,-44.1%
C/C(=N\NC(=O)c1ccc(N/N=C(\C)c2ccc(O)cc2)cc1)c1ccc(O)cc1,12.6µM*,1.6,14.5%,·,?,11.2µM*
CCOc1ccc(C(=O)C2CCN(CC(=O)Nc3ccccc3N3CCOCC3)CC2)cc1,14.1µM*,0.8,2.3%,?,i,-13.2%
CCCCNc1oc(-c2cccs2)nc1S(=O)(=O)c1ccccc1,?,-3.7,-1.5%,17.3%,i,6.1%
CCCCCCCCCCCCCCCC[n+]1cccc(C(=O)N(CC)CC)c1,?,13.2,-4.7%,31.6µM*!,31.6µM*,12.6µM*!
CCN(CC)Cc1oc(CO)cc(=O)c1O,-14.8%,7.6,13.4%,-11.1%,i,-193.1%
O=C1CC(=C(c2ccccc2)c2ccccc2)C(=O)N1CCCCN1CCN(c2cccc(Cl)c2)CC1,?,3.1,6.5%,1.6%,i,-19.0%
Cc1cc(C2(c3ccc(O)c(C)c3)C(=O)N(C)c3ccc(Br)cc32)ccc1O,?,-0.4,?,·,·,-121.3%
